Laboratory results taken from PubChem BioAssay AID1159606 (Sanford-Burnham Center for Chemical Genomics, 2016).
The whole screen tested about 360,000 compounds, of which about 7,300 (2%) were called active. No stated cut-off is given here; in the data, active means inhibition above about 50%; inactive means the rest. The full list was thinned out, with actives kept by preference.

Assay: blockers of TWEAK-induced Fn14 reporter activity – luciferase reporter cells, uHTS, primary screen (AID 1159606)
Details: TWEAK-stimulated Fn14 reporter cells, luciferase luminescence, 8 h; at 10 µM; stronger effect = higher value

Compound | inhibition
C[C@H]([C@@H](O)[C@@H](O)[C@@H](C)C(C)(C)C)[C@H]1CC[C@H]2C3CC[C@H]4C[C@H](OS(=O)(=O)O)[C@@H](OS(=O)(=O)O)C[C@]4(C)[C@H]3CC[C@]12C (stereo partly specified) | 3.39% (inactive)
O=C(CN1C(=O)/C(=C\c2ccc(C(F)(F)F)cc2)Sc2ccccc21)NCc1ccco1 | 27.1% (inactive)
C[C@@H]1CN([C@@H](C)CO)C(=O)CCCn2nncc2CO[C@H]1CN(C)C(=O)Nc1ccc(C(F)(F)F)cc1 | 106% (active)
CCN(C(=O)CSc1nnc2ccccn12)C1CCS(=O)(=O)C1 (stereo unspecified) | 7.23% (inactive)
COc1ccccc1OCCCC(=O)Nc1ccc2c(c1)OCCO2 | -33.3% (inactive)
COc1ccc(C(=NN)c2ccc(OC)cc2)cc1 | -20.6% (inactive)
CCCCCn1nnnc1-c1nc2cc3ccccc3cc2[nH]c1=O | -12.3% (inactive)
Brc1ccc(-c2nn[nH]n2)cc1 | 5.03% (inactive)
COc1ccc(Br)c2c1C(=O)CC2 | 22.5% (inactive)
CN(/C(=N/S(=O)(=O)c1cccs1)c1ccccc1)c1ccc(O)cc1 | 7.69% (inactive)
Oc1c(Br)cccc1/C=N/Nc1c(F)c(F)c(F)c(F)c1F | 71.5% (active)
COc1ccc(-c2cc(C(=O)NCCCN3CCCC3=O)c3ccccc3n2)cc1OC | -9.51% (inactive)
CN(C(=O)COC(=O)Cn1cnc2c1c(=O)n(C)c(=O)n2C)C1(C#N)CCCCC1 | -7.55% (inactive)
O=C(Cc1ccc(Cl)cc1)NCc1nc(-c2ccccc2)no1 | -18% (inactive)
CCOC(=O)C(NS(=O)(=O)c1ccc(C)cc1)(C(F)(F)F)P(=O)(OCC(C)C)OCC(C)C (stereo unspecified) | 56.7% (active)
O=C(Nc1ccn(Cc2ccccc2)n1)c1n[nH]c([N+](=O)[O-])c1Cl | 73.8% (active)
Cc1csc(SCC(=O)Nc2sccc2C#N)n1 | 56.5% (active)
COc1ccc(C(=O)NC2CCCc3c2cnn3-c2cccc(C)c2C)c(OC)n1 (stereo unspecified) | 57.5% (active)
O=C(CC1SC(N2CCCC2)=NC1=O)Nc1ccc(C(=O)NCCc2ccc(F)cc2)cc1 (stereo unspecified) | -8.62% (inactive)
O=C(NCC1CCC(C(=O)O)CC1)OCc1ccccc1 (stereo unspecified) | 3.36% (inactive)
O=C(CCN1CCc2ccccc2C(O)(c2ccccc2)C1)c1ccc2c(c1)OCCO2 (stereo unspecified) | 60.1% (active)

Compound | inhibition
CC(C)Oc1ccc(S(=O)(=O)N2CCOCC2)cc1NC(=O)C1CSC2(C)CCC(=O)N12 (stereo unspecified) | -10.2% (inactive)
Cc1cc(C)n2nc(C(=O)Nc3cccc(S(=O)(=O)N4CCOCC4)c3)nc2n1 | -5.76% (inactive)
Cn1nccc1C(=O)NC1CCCc2c1cnn2-c1ccc(F)cc1F (stereo unspecified) | 18.5% (inactive)
CC1(C(=O)Nc2ccc3c(c2)OCCO3)CCN1C(=O)Cc1cc(F)ccc1F (stereo unspecified) | -3.09% (inactive)
CC(=O)Nc1ccc(S(=O)(=O)N2CCCC2C(=O)O)cc1 (stereo unspecified) | 0.16% (inactive)
C(#CCN1CCOCC1)CCCN1CCOCC1 | -1.19% (inactive)
CC1(C)C2CCC1(C)C(OC(=O)c1ccc(O)cc1)C2 (stereo unspecified) | 16.2% (inactive)
O=C1NC[C@H](CCCCN2C[C@H](Cc3ccccc3)N(Cc3ccccc3)C(=O)C2=O)N(CCc2ccc(O)cc2)C1=O | -9.13% (inactive)
CCC1(C)NC(=O)N(CC(=O)N2CCN(c3cccc(Cl)c3)CC2)C1=O (stereo unspecified) | 5.53% (inactive)
CC(=O)Nc1ccc(S(=O)(=O)N2CCC(C(=O)N[C@@H](Cc3ccccc3)C(=O)O)CC2)cc1 | -3.83% (inactive)
O=C(O)CC(Cn1cnnn1)c1ccccc1 (stereo unspecified) | 0.41% (inactive)
Nn1c(SCC(=O)Nc2ccc3c(c2)CCC3)nnc1C1CC1 | 1.14% (inactive)
CCOC(=O)/C(=N\Nc1cc(Cl)ccc1Cl)N1CCN(C)CC1 | -34.9% (inactive)
O=C(CN1C(=O)/C(=C/c2ccccc2F)Sc2ccccc21)NCc1cccnc1 | 52.7% (active)
CNC(=O)C1CN(C(=O)c2cccc(S(=O)(=O)N3CCc4ccccc43)c2)c2ccccc2O1 (stereo unspecified) | 11.3% (inactive)
Cc1ccc(S(=O)(=O)n2oc(=O)c(C3CCCCC3)c2N)cc1 | 2.92% (inactive)
CC(C)(C)c1nc2ccccc2c(=O)n1N1C(=O)c2ccccc2C1=O | 20.8% (inactive)
S=c1[nH]nc(/C=C/c2ccccc2)o1 | 9.4% (inactive)
CN1C(CC(=O)Nc2ccc(Br)cc2)c2ccccc2CC1(C)C (stereo unspecified) | 12.1% (inactive)
COC(=O)c1cc(Oc2ccc(S(=O)(=O)N3CCOCC3)cc2[N+](=O)[O-])cc(C(=O)OC)c1 | 3.34% (inactive)
COc1ccccc1-n1c(SCC(=O)Nc2cccc(C(=O)O)c2)nnc1-c1ccccc1O | 8.74% (inactive)

Compound | inhibition
CC(=O)c1ccc(OCC(=O)N(C)C2CCS(=O)(=O)C2)cc1 (stereo unspecified) | 0.02% (inactive)
CCOc1ccc(NC(=O)c2ccc(NC(=O)CN3C(=O)C(=O)N(CC(C)C)C3=O)cc2)cc1 | -46.8% (inactive)
COc1ccccc1C(=O)NC(=S)NC12CC3CC(CC(C3)C1)C2 | 0.54% (inactive)
O=C(Nc1cccc(F)c1)[C@@H]1CCCN1 | -1.09% (inactive)
Cc1ccc(C)c2[nH]c(=O)c(CCNC(=O)CC(C)C)cc12 | -18.2% (inactive)
O=C(NC1CCCC1)C1c2ccccc2OCC(=O)N1CC(F)(F)F (stereo unspecified) | 1.42% (inactive)
Clc1ccc(Cn2ncc3c(NCc4cccnc4)ncnc32)cc1 | 31.4% (inactive)
COc1ccc(-c2[nH]ncc2/C=N/NC(=O)c2cc(Br)ccc2O)c(OC)c1 | 1.37% (inactive)
CCc1ccc(-c2nnn(Cc3nc4ccccc4s3)n2)cc1 | -5.59% (inactive)
CCOC(=O)C1CCCN(C(=O)COc2ccc(N(C)S(=O)(=O)c3ccc(C)cc3)cc2)C1 (stereo unspecified) | 9.89% (inactive)
Cc1ccc2occ(/C=N/NC(=O)c3ccccc3C)c(=O)c2c1 | 70.5% (active)
COc1ccc(-n2c(-c3ccc(Cl)cc3)n[nH]c2=S)c(OC)c1 | 0.97% (inactive)
Cn1c(=O)c2cc(NC(=O)NCCc3cccs3)ccc2n1Cc1cccc(C(F)(F)F)c1 | 4.52% (inactive)
Cc1ccc2oc(=O)c3cnn(CC(=O)N4CCCCCC4)c3c2c1 | -7.9% (inactive)
Cn1ccc(=Nc2ccc(NC(=O)c3ccc(N=c4ccn(C)c5ccc([N+](=O)[O-])cc45)cc3)cc2)cc1 | 11.6% (inactive)
O=C(NCCC1=CCCCC1)c1ccc(-n2cncn2)cc1 | -8.52% (inactive)
Cc1ccc(S(=O)(=O)c2nc(NCCCn3ccnc3)sc2Cl)cc1 | 80.5% (active)
Oc1c(CN2CCN(c3ccc(F)cc3)CC2)cc(Cl)c2cccnc12 | 104% (active)
O=C(COC(=O)/C=C/c1ccc(Cl)cc1)NC1CCS(=O)(=O)C1 (stereo unspecified) | -27.7% (inactive)
